Measurements taken from PubChem BioAssay (NCI).
About 83,000 compounds went through this panel and 20% of them were active in at least one assay; those are over-represented in the sample as a whole.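 Plates (96-well) were seeded with cells, treated with compound at one concentration, and incubated for 48 hours before percent growth was determined.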 Values without a mark were called inactive. Calls of active or inactive are those of the source. The calls were made as follows: active = growth percent below 10; inactive = the rest.

Tests used:
Assay in all cases: NCI-60 one-dose screen, 48 h (100 = growth as untreated, 0 = no growth, -100 = all killed)
Settings in all cases: 10 µM unless noted
[1] = tested on: NCI-H23 lung
[2] = tested on: NCI-H226 lung
[3] = tested on: NCI-H322M lung
[4] = tested on: HOP-62 NSCLC
[5] = tested on: NCI-H460 lung
[6] = tested on: HOP-92 NSCLC
[7] = tested on: NCI-H522 lung
[8] = tested on: A549/ATCC NSCLC
[9] = tested on: 786-0 renal
[10] = tested on: COLO 205 colon

SMILES | growth [1] | growth [2] | growth [3] | growth [4] | growth [5] | growth [6] | growth [7] | growth [8] | growth [9] | growth [10]
CCc1ccc(Oc2c(-c3ccc(OCc4ccc(Cl)cc4)cc3O)n[nH]c2C(F)(F)F)cc1 | 3.59% (active) | 24.8% | 35.3% | 57.5% | 3.21% (active) | -17.2% (active) | -22.9% (active) | 33.5% | 64.4% | 95.7%
COc1nc2ccccc2cc1-c1nc2c(cnn2-c2ccc(Br)cc2)c(=O)[nH]1 | 25.2% | 39.7% | 36.5% | 24.4% | 13.6% | 39% | 2.63% (active) | 39.9% | 15.5% | -50.2% (active)
COc1cccc(Cc2nn3cc(-c4ccccc4)nc3s2)c1 | 97.4% | 110% | 91.8% | 95.2% | 105% | 84.8% | 70.3% | 94.4% | 52% | 106%
Cc1cccc2c(=O)c3c(sc12)c(NCc1ccccc1)nc1ccccc13 | 84.5% | 76.3% | 89.9% | 87.5% | 54.8% | 111% | 81.6% | 92% | 100% | 87.2%
CCOC(=O)c1c(C)oc2ncnc(N3CCN(C(=O)COc4ccc(C(C)(C)C)cc4)CC3)c12 | 72.5% | 66.5% | 88.8% | 90.8% | 91.4% | 62.9% | 77.9% | 86% | 99.1% | 76.9%
CCCCCCCNC(=O)CCCNc1ncnc2c1ncn2-c1cccc(C(C)O)c1 (stereo not given) | 90.7% | 79.3% | 108% | 95.9% | 99.8% | 96.6% | 80.9% | 94.5% | 97.3% | 92.9%
CC(=O)OC[C@H]1OC(Sc2sc(C(=O)c3ccc(C)cc3)c(N)c2-c2nc3ccccc3s2)[C@H](OC(C)=O)[C@@H](OC(C)=O)[C@@H]1OC(C)=O (stereo not given in full) | 56.1% | 30.3% | 81.3% | 61.5% | 43.7% | 58.8% | 82.1% | 81.9% | 47.4% | 92.2%
COc1ccc(CNC(=O)C(=O)[C@H](Cc2ccccc2)NC(=O)c2[nH]c3ccccc3c(=O)c2C)cc1 | 101% | 103% | 96.8% | 102% | 108% | 117% | 96.4% | 95.6% | 102% | 113%
O=c1c2cccc(Cl)c2sc2c(NCCCNCCO)nc3ccccc3c12 | 52.4% | 67.7% | 44% | 39.6% | -86.2% (active) | -0.275% (active) | 49.5% | 27.5% | 45.6% | -61.4% (active)
O=C(Nc1ccc(I)cc1F)c1cc(I)ccc1O | -13.4% (active) | -4.51% (active) | -3.09% (active) | 16.8% | 2.89% (active) | -20.5% (active) | -5.05% (active) | 10.9% | 2.12% (active) | 91.1%
CS(=O)(=O)Nc1cc(-c2ccc3ncnc(Nc4cccc(Cl)c4F)c3c2)cnc1Cl | 56.6% | 49.2% | 47.2% | 54.7% | 41.5% | 13.3% | 53.8% | 67.4% | 29.6% | 66.3%
O=CN1N=C(c2ccc(Nc3ccnc4cc(Cl)ccc34)cc2)CC1c1ccccc1 (stereo not given) | 48% | 65.3% | 81.3% | 49.8% | 44.4% | 16.3% | 2.53% (active) | 37.6% | 31.4% | 55.2%
CN(C)CC#Cc1ccc2ncc(C#N)c(Nc3ccc(F)c(Cl)c3)c2c1 | 58.2% | 60.8% | 14.9% | 67.8% | 50.8% | 56.1% | 45.3% | 51% | 49.4% | 71.3%
COc1ccc(C(=O)C[C@]2(O)C(=O)Nc3c(Cl)ccc(Cl)c32)cc1 | 44.3% | 58.8% | 47.5% | 40.4% | 10.1% | 62.1% | 13.4% | 53.4% | 55.9% | 7.6% (active)
Cc1nn(-c2ccccc2)c(-n2ccnc2)c1/C=N/Nc1nc(-c2ccc(Cl)c(Cl)c2)cs1 | 12.5% | 51.9% | 76% | 10.8% | 3.5% (active) | -22.9% (active) | 31.5% | -8.24% (active) | 20.7% | 52.1%
COc1ccc(CN2c3ccccc3Sc3ccccc32)c(F)c1 | 50.5% | 56.1% | 44.7% | 26.6% | 11% | 33.2% | -12% (active) | 34.1% | 42.2% | 11.7%
CNc1nc2c(s1)C(c1cccc(F)c1)CC(=O)N2 (stereo not given) | 100% | 90.3% | 99.1% | 93.3% | 106% | 93.4% | 87.4% | 106% | 97.4% | 110%
CCCCn1c(=O)c(-c2cc(-c3ccc(Cl)cc3)nc(-c3ccc(Cl)cc3)c2)cc2cc(C)ccc21 | 101% | 105% | 95.5% | 102% | 106% | 103% | 94.9% | 98.2% | 102% | 111%
CC([C@H]1CCC2C3CCC4C(=O)C(NC=O)=CC[C@]4(C)C3CC[C@@]21C)N(C)C (stereo not given in full) | 44.2% | 88.5% | 30.4% | 74.2% | -4.84% (active) | 41.7% | 96.1% | 45% | 46.1% | -80.1% (active)
CNC(=O)c1[nH]cc(-c2ccccc2)c1-c1cc(OC)c2c(c1OC)OCO2 | 104% | 94.6% | 103% | 94.5% | 108% | 96.7% | 87.9% | 96.7% | 94.8% | 102%
CNC(=O)c1cc(-n2ccc3cc(NC(=O)c4ccc(N5CCOCC5)c(C(F)(F)F)c4)ccc32)ccn1 | 64% | 51.7% | 91.5% | 62% | 68.4% | 60.5% | 52% | 46.3% | 47.8% | 42.9%
O=C1c2cccc3cccc(c23)C(=O)N1N1C(=O)c2cccc3c(NC4CCCCC4)ccc(c23)C1=O | 90.4% | 94% | 96.4% | 92.6% | 98.8% | 79.9% | 88.1% | 94.4% | 105% | 103%
NCCCNc1nc2ccccc2c2c(=O)c3cc(OC(F)(F)F)ccc3sc12 | 48.3% | 85.7% | 49.1% | 51.6% | -76.6% (active) | 17.3% | -14.4% (active) | -43.3% (active) | 57.5% | -52.7% (active)
COc1ccccc1/C=C1\Oc2cc(OCCN3CCC(Cc4ccccc4)CC3)ccc2C1=O | 93.9% | 96.9% | 85.6% | 103% | 93% | 57.8% | 91.7% | 96.2% | 80% | 38.4%
COc1cc(C(=O)/C=C/c2ccc(OCCCCCC[P+](c3ccccc3)(c3ccccc3)c3ccccc3)cc2)cc(OC)c1OC | -63% (active) | -29.2% (active) | -23.1% (active) | -62.2% (active) | -73.6% (active) | -26.2% (active) | -70.4% (active) | -1.89% (active) | -92.4% (active) | -95.3% (active)
COc1ccc(C2CC(c3ccc(Nc4nc(Nc5ccc(F)cc5)nc(Nc5ccc(Cl)cc5)n4)cc3)=NN2C(C)=O)cc1 (stereo not given) | 91.8% | 97.7% | 123% | 110% | 102% | 82.8% | 58.1% | 90.2% | 98.9% | 96.1%
